# From PubChem BioAssay (NCI)
# “And” between values parts separate entries of the source, which are not always exact repeats. Equal entries are not always repeated. This is part of a sample that, as a whole, favours compounds with a hit. Of some 79,000 tested, about 15% had one in any assay. Values without a mark were called inactive. The source made the active and inactive calls. Cut-off read from the data, not from the text of the source: active = growth inhibition above about 70%; inactive = the rest.
# How the values were obtained:
# [1] = NCI Yeast Anticancer Drug Screen. Data for the mec2-1 strain (AID 157); conditions: S. cerevisiae mec2-1 strain, stronger effect = higher value
# Procedure, shortened: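 Compounds were applied to mec2-1 yeast cells. Their growth was then compared with that of vehicle-treated cultures to give growth inhibition.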
# [2] = NCI Yeast Anticancer Drug Screen. Data for the rad14 strain (AID 159);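 note: 0% = growth of vehicle-treated control cultures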; conditions: S. cerevisiae rad14 strain growth inhibition, stronger effect = higher value
# Procedure, shortened: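 DNA repair-defective yeast, compound-exposed; % growth inhibition derived by comparison with vehicle-treated controls.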
# [3] = NCI Yeast Anticancer Drug Screen. Data for the sgs1 mgt1 strain (AID 161);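 note: 0% = growth of cultures given vehicle only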; conditions: S. cerevisiae sgs1 mgt1 strain, stronger effect = higher value
# Procedure, shortened: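 Yeast cells carrying a defined DNA-repair defect were exposed to test compounds. Growth inhibition was measured relative to vehicle-treated controls.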
# [4] = NCI Yeast Anticancer Drug Screen. Data for the CLN2oe strain (AID 163);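 note: 0% = growth of vehicle-only control cultures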; conditions: S. cerevisiae CLN2oe strain, stronger effect = higher value
# Procedure, shortened: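 Cells of an engineered yeast line with disturbed cell-cycle regulation are treated with compound. Inhibition of growth is then calculated relative to the vehicle-treated reference.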
# [5] = NCI Yeast Anticancer Drug Screen. Data for the cln2 rad14 strain (AID 165);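 note: 0% = growth equal to vehicle treated cultures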; conditions: S. cerevisiae cln2 rad14 strain, stronger effect = higher value
# Procedure, shortened: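 Strain: cln2 rad14 yeast, altered in cell cycle control and DNA damage repair. Read-out: growth inhibition vs vehicle.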
# [6] = NCI Yeast Anticancer Drug Screen. Data for the bub3 strain (AID 167); conditions: S. cerevisiae bub3 mutant strain, stronger effect = higher value
# Procedure, shortened: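 In this screen, a yeast mutant lacking normal mitotic checkpoint function is challenged with compound. Relative growth versus vehicle gives the inhibition value.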
# [7] = NCI Yeast Anticancer Drug Screen. Data for the wt2 strain (AID 169);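 note: 0% = growth of vehicle-treated yeast cultures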; conditions: S. cerevisiae wt2 strain growth inhibition, stronger effect = higher value
# Procedure, shortened: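 Growth of compound-treated yeast is measured and expressed as inhibition relative to vehicle-only controls.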
# [8] = NCI Yeast Anticancer Drug Screen. Data for the mlh1 strain (AID 171);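 note: 0% = growth of vehicle-treated control cultures of the same strain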; conditions: S. cerevisiae mlh1 strain growth inhibition, stronger effect = higher value
# Procedure, shortened: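 Test agents were incubated with yeast bearing a defined DNA damage repair or cell cycle control alteration; values are growth inhibition normalised to vehicle-treated cultures.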
# [9] = NCI Yeast Anticancer Drug Screen. Data for the mlh1 rad18 strain (AID 175); conditions: S. cerevisiae mlh1 rad18 strain growth inhibition, stronger effect = higher value
# Procedure, shortened: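 A repair-deficient yeast strain is exposed to test compound, and growth is scored relative to vehicle-treated controls.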
# [10] = NCI Yeast Anticancer Drug Screen. Data for the rad18 strain (AID 177); conditions: S. cerevisiae rad18 mutant growth inhibition, stronger effect = higher value
# Procedure, shortened: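 DNA-repair-defective yeast; compound treatment; growth inhibition scored against vehicle.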
# [11] = NCI Yeast Anticancer Drug Screen. Data for the rad52 strain (AID 147);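 note: 0% = growth of vehicle-treated control cultures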; conditions: S. cerevisiae rad52 mutant growth inhibition, stronger effect = higher value
# Procedure, shortened: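 Growth of repair-deficient yeast cells was compared between compound-treated and vehicle-treated cultures to give percent inhibition.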
# [12] = NCI Yeast Anticancer Drug Screen. Data for the wt1 strain (AID 149);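 note: 0% = growth of vehicle-treated wt1 cultures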; conditions: S. cerevisiae wt1 strain (SPY 50644) growth inhibition, stronger effect = higher value
# Procedure, shortened: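 wt1 strain grown with compound or vehicle; inhibition taken from the growth difference.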
# [13] = NCI Yeast Anticancer Drug Screen. Data for the rad50EPP+ strain (AID 151);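 note: 0% = growth of vehicle-treated control cultures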; conditions: S. cerevisiae rad50 mutant strain, stronger effect = higher value
# Procedure, shortened: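 Measured: growth inhibition of rad50EPP+ yeast. Reference: vehicle-treated controls. Screen uses strains with defined genetic alterations in DNA damage repair or cell cycle control.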
# [14] = NCI Yeast Anticancer Drug Screen. Data for the rad50 strain (AID 155);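 note: 0% = growth of vehicle-only cultures of the same strain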; conditions: S. cerevisiae rad50 strain growth inhibition, stronger effect = higher value
# Procedure, shortened: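 DNA repair mutant yeast, compound exposure, growth read-out; inhibition is taken relative to vehicle.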
# [15] = NCI Yeast Anticancer Drug Screen. Data for the sgs1 strain (AID 173);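 note: 0% = growth of vehicle-only control cultures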; conditions: S. cerevisiae sgs1 mutant, stronger effect = higher value
# Procedure, shortened: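 Strain with an altered DNA repair or cell cycle pathway exposed to compound. Growth then measured. Value = inhibition versus vehicle control.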
# [16] = at 5.0 µM (retest, dose inferred, filed as 0.5)
# [17] = at 50.0 µM (retest, dose inferred, filed as 5.0)
structure (smiles),measurement,setting,value
COc1ccc(/C(C#N)=C/c2ccc(OC)c(OC)c2)cc1,growth inhibition,[1]; at 100.0 µM,18%
same,growth inhibition,[2]; at 1.2 µM,-17%
same,growth inhibition,[2]; at 3.7 µM,-29%
same,growth inhibition,[2]; at 11.0 µM,-27%
same,growth inhibition,[2]; at 33.0 µM,-13%
same,growth inhibition,[2]; at 100.0 µM,32%
same,growth inhibition,[3]; [16],-15%
same,growth inhibition,[3]; [17],57%
same,growth inhibition,[3]; at 50.0 µM,46.8%
same,growth inhibition,[4]; at 1.2 µM,13%
same,growth inhibition,[4]; at 3.7 µM,9%
same,growth inhibition,[4]; at 11.0 µM,-2%
same,growth inhibition,[4]; at 33.0 µM,0%
same,growth inhibition,[4]; at 100.0 µM,-5%
same,growth inhibition,[5]; [16],55%
same,growth inhibition,[5]; [17],60%
same,growth inhibition,[5]; at 50.0 µM,7.8%
same,growth inhibition,[6]; at 1.2 µM,-5%
same,growth inhibition,[6]; at 3.7 µM,-3%
same,growth inhibition,[6]; [16],10%
same,growth inhibition,[6]; at 11.0 µM,2%
same,growth inhibition,[6]; at 33.0 µM,9%
same,growth inhibition,[6]; [17],75% (active)
same,growth inhibition,[6]; at 50.0 µM,50.2%
same,growth inhibition,[6]; at 100.0 µM,51%
same,growth inhibition,[7]; at 1.2 µM,-49%
same,growth inhibition,[7]; at 3.7 µM,-35%
same,growth inhibition,[7]; at 11.0 µM,-21%
same,growth inhibition,[7]; at 33.0 µM,-5%
same,growth inhibition,[7]; at 100.0 µM,21%
same,growth inhibition,[8]; at 1.2 µM,-8%
same,growth inhibition,[8]; at 3.7 µM,2%
same,growth inhibition,[8]; at 11.0 µM,10%
same,growth inhibition,[8]; at 33.0 µM,28%
same,growth inhibition,[8]; at 100.0 µM,40%
same,growth inhibition,[9]; [16],30%
same,growth inhibition,[9]; [17],81% (active)
same,growth inhibition,[9]; at 50.0 µM,26.1% and 58.4%
same,growth inhibition,[10]; at 1.2 µM,-13%
same,growth inhibition,[10]; at 3.7 µM,-17%
same,growth inhibition,[10]; at 11.0 µM,-13%
same,growth inhibition,[10]; at 33.0 µM,0%
same,growth inhibition,[10]; at 100.0 µM,13%
CC(C)(O)c1ccccc1C(c1ccccc1)c1ccccc1,growth inhibition,[11]; at 1.2 µM,0%
same,growth inhibition,[11]; at 3.7 µM,-3%
same,growth inhibition,[11]; at 11.0 µM,9%
same,growth inhibition,[11]; at 33.0 µM,3%
same,growth inhibition,[11]; at 100.0 µM,8%
same,growth inhibition,[12]; at 1.2 µM,0%
same,growth inhibition,[12]; at 3.7 µM,-1%
same,growth inhibition,[12]; at 11.0 µM,5%
same,growth inhibition,[12]; at 33.0 µM,-3%
same,growth inhibition,[12]; at 100.0 µM,4%
same,growth inhibition,[13]; at 1.2 µM,-5%
same,growth inhibition,[13]; at 3.7 µM,-4%
same,growth inhibition,[13]; at 11.0 µM,5%
same,growth inhibition,[13]; at 33.0 µM,-1%
same,growth inhibition,[13]; at 100.0 µM,4%
same,growth inhibition,[14]; at 1.2 µM,-2%
same,growth inhibition,[14]; at 3.7 µM,3%
same,growth inhibition,[14]; [16],53%
same,growth inhibition,[14]; at 11.0 µM,4%
same,growth inhibition,[14]; at 33.0 µM,6%
same,growth inhibition,[14]; [17],85% (active)
same,growth inhibition,[14]; at 50.0 µM,18.6%
same,growth inhibition,[14]; at 100.0 µM,7%
same,growth inhibition,[1]; at 1.2 µM,-2%
same,growth inhibition,[1]; at 3.7 µM,0%
same,growth inhibition,[1]; [16],-5%
same,growth inhibition,[1]; at 11.0 µM,-2%
same,growth inhibition,[1]; at 33.0 µM,1%
same,growth inhibition,[1]; [17],42%
same,growth inhibition,[1]; at 50.0 µM,9.35%
same,growth inhibition,[1]; at 100.0 µM,5%
same,growth inhibition,[2]; at 1.2 µM,0%
same,growth inhibition,[2]; at 3.7 µM,0%
same,growth inhibition,[2]; at 11.0 µM,0%
same,growth inhibition,[2]; at 33.0 µM,3%
same,growth inhibition,[2]; at 100.0 µM,10%
same,growth inhibition,[3]; [16],25%
same,growth inhibition,[3]; [17],88% (active)
same,growth inhibition,[3]; at 50.0 µM,17%
same,growth inhibition,[5]; [16],17%
same,growth inhibition,[5]; [17],80% (active)
same,growth inhibition,[5]; at 50.0 µM,-1%
same,growth inhibition,[6]; at 1.2 µM,-2%
same,growth inhibition,[6]; at 3.7 µM,-2%
same,growth inhibition,[6]; [16],29%
same,growth inhibition,[6]; at 11.0 µM,-4%
same,growth inhibition,[6]; at 33.0 µM,-2%
same,growth inhibition,[6]; [17],86% (active)
same,growth inhibition,[6]; at 50.0 µM,7.9%
same,growth inhibition,[6]; at 100.0 µM,4%
same,growth inhibition,[7]; at 1.2 µM,-9%
same,growth inhibition,[7]; at 3.7 µM,-10%
same,growth inhibition,[7]; at 11.0 µM,-12%
same,growth inhibition,[7]; at 33.0 µM,-10%
same,growth inhibition,[7]; at 100.0 µM,-17%
same,growth inhibition,[8]; at 1.2 µM,-3%
same,growth inhibition,[8]; at 3.7 µM,-3%
same,growth inhibition,[8]; at 11.0 µM,-2%
same,growth inhibition,[8]; at 33.0 µM,0%
same,growth inhibition,[8]; at 100.0 µM,9%
same,growth inhibition,[15]; at 1.2 µM,-6%
same,growth inhibition,[15]; at 3.7 µM,20%
same,growth inhibition,[15]; at 11.0 µM,-14%
same,growth inhibition,[15]; at 33.0 µM,-5%
same,growth inhibition,[15]; at 100.0 µM,1%
same,growth inhibition,[9]; [16],59%
same,growth inhibition,[9]; [17],92% (active)
same,growth inhibition,[9]; at 50.0 µM,10.9%
same,growth inhibition,[10]; at 1.2 µM,-2%
same,growth inhibition,[10]; at 3.7 µM,1%
same,growth inhibition,[10]; at 11.0 µM,1%
same,growth inhibition,[10]; at 33.0 µM,3%
same,growth inhibition,[10]; at 100.0 µM,15%
